# Reference: PubChem BioAssay (NCATS)
# Results filed as inconclusive are left out. Values without a mark were called inactive. The source made the active and inactive calls. Calls follow the shape of the dose curve; as a rule, active = well fitted inhibition curve with a large enough effect; inconclusive = small, poorly fitted or top-dose-only effect; inactive = flat fitted curve, though single readings scatter.
# Test system: CRL-7250
# Assay: Cytotoxic Profiling of Annotated Libraries Using Quantitative High-Throughput Screening (AID 1296008); also: nearly all actives have a fitted effect of over 60% in size
# Settings: Five cell lines viability, CellTiter-Glo ATP luminescence, 48-72 h; max response: stronger effect = lower value
# In short: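 Cells exposed to compounds for 48 or 72 hr at 37 degrees Celsius. Viability read as ATP-coupled luminescence with CellTiter-Glo after 10 min at room temperature.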
# % is scaled to controls: 0 for no effect and ±100 for the full control effect; potency is read from the fitted curve at half-maximal effect.
SMILES,max response,outcome,Potency
O=C(CCc1ccccc1)N1CCC(O)(Cn2cnc3cc(Cl)ccc3c2=O)CC1,-1.98%,–,–
COC(=O)CC(O)C1OC(c2ccccc2)C(O)C1O (stereo not given),-3.81%,–,–
CC(C)S(=O)(=O)NC[C@H](C)c1ccc(NC(=O)c2cc(F)cc(F)c2)cc1,–,inactive,–
Nc1ncnc2c1ncn2CCNCCCCCO,–,inactive,–
C=C1CCC2C(C)(C)C(O)CCC2(C)C1CCC(C)CCO (stereo not given),-1.18%,–,–
C=C1C(=O)O[C@@H]2C[C@H](C)[C@@]3(O)C=C(C(C)=O)[C@]4(CC3C[C@H]12)C(=O)O[C@H]1C[C@@H](C)C(CCC(C)=O)=CC[C@H]14 (stereo not given in full),–,inactive,–
COC(=O)[C@@]1(c2ccc(C)cc2)C[C@H]1CN1CCC(O)(c2ccccc2)CC1,3.12%,–,–
C=C1C[C@]23C[C@H]1CC[C@H]2[C@]1(C)CCC[C@@](C)(C(=O)O)[C@H]1[C@@H]3C(=O)O,–,inactive,–
COC(=O)Cc1cc2c(c([N+](=O)[O-])c1)N(C(=O)CC[C@H](N)C(=O)O)CC2,-4.18%,–,–
C=C1CC[C@@H]2[C@@](C)(CO[C@@H]3O[C@H](CO)C(O)[C@H](O)C3O)[C@H](O)CC[C@@]2(C)[C@@H]1CC/C(C)=C/CO (stereo not given in full),–,inactive,–
O=C(O)CCCCCC[C@H]1C(=O)NC(=O)N1CC[C@@H](O)C1CCCCC1,3.98%,–,–
NC(=O)[C@H]1CCS[C@@H]2C[C@]3(CCCN3C(=O)Cc3ccc(NC(=O)COc4ccc(Cl)cc4Cl)cc3)C(=O)N12,-14.3%,–,–
CC(=O)N1CCc2ccc(O)c(OC3OC(COC4OCC(O)(CO)C4O)C(O)C(O)C3O)c2C1Cc1ccc(O)cc1 (stereo not given),-12.6%,–,–
CC(C)C[C@H](CC(=O)NO)C(=O)N[C@@H](Cc1ccc2ccccc2c1)C(=O)N[C@@H](C)C(=O)NCCN,-4.14%,–,–
CCCOC(c1cc2nccc(C(=O)O)c2[nH]1)c1ccccc1Cl (stereo not given),-10.8%,–,–
Cc1cc(O)cc(O[C@@H]2O[C@H](CO)[C@@H](O)[C@H](O)[C@H]2O)c1,–,inactive,–
O=C(NOCC(O)CO)c1ccc(F)c(F)c1Nc1ccc(I)cc1F (stereo not given),–,–,4.61 µM (active)
CCCCCCOc1cc2c(cc1N(C)c1ncc(C(=O)O)cn1)C(C)(C)CCC2(C)C,4.99%,–,–
Cc1ccc(-c2c(C(=O)CF)n(CCCO)c3ncnc(N)c23)cc1,-0.58%,–,–
CC(O)CO[C@@H]1O[C@H](CO)[C@@H](O)[C@H](O)[C@H]1O (stereo not given in full),-3.19%,–,–
CC(=O)OC1C[C@@]2(C)[C@@H](CC[C@@H](C)[C@]23Cc2c(O)cc4c(c2O3)CNC4=O)C(C)(C)[C@@H]1O (stereo not given in full),2.93%,–,–
CC(=O)O[C@H]1[C@H](O[C@H]2[C@@H]3C=CO[C@@H](O[C@@H]4O[C@H](CO)[C@@H](O)[C@H](O)[C@H]4O)[C@@H]3[C@@]3(CO)O[C@@H]23)O[C@@H](C)[C@H](OC(=O)/C=C/c2ccccc2)[C@H]1OC(=O)/C=C/c1ccccc1,-1.73%,–,–
COC1/C=C/C(C)(O)C(SCC(N)C(=O)O)CC(=O)OC(C)C(C)CC/C=C/1C (stereo not given),1.64%,–,–
Cc1cc(Nc2nc(NC(C)c3ncc(F)cn3)ncc2Cl)n[nH]1 (stereo not given),–,inactive,–
C/C=C/C=C/C(O)=C1\C(O)=C(C)C(=O)[C@@]2(C)OC(=O)[C@@](C)(NC(=O)/C=C/C(=O)O)[C@@H]12,-29.7%,–,–
COc1cc2nc(N3CCCC3)nc(NCCCCCN3CCCC3)c2cc1OC,–,–,20.6 µM (active)
Cc1ccc(Cc2c(C)nc3nc(SCC(=O)NCCN4CCNCC4)nn3c2C)cc1,–,inactive,–
CC(=O)C1=C(C)N(c2cccc(C(F)(F)F)c2)C(=O)N[C@H]1c1ccc(C#N)nc1,2.3%,–,–
C=CC1(C)CC(OC(=O)/C(C)=C\COC(C)=O)C(C(=C)C(=O)O)C(O)C1C(=C)CO (stereo not given),–,inactive,–
COc1cc(C2c3cc4c(c(O)c3CC(CO)C2C(=O)O)OCO4)cc(OC)c1O (stereo not given),–,–,3.17 µM (active)
